Measured values from ChEMBL document CHEMBL3988442, “University of Dundee, Small-Polar-MMV Screening Library” (2021).
The campaign covered roughly 69,000 compounds. About 950 (1.4%) showed an effect of 50% or more. For the sample, strong results were picked, then their nearest neighbours and some compounds at random.

System: Mycobacterium tuberculosis
Assay: Cornell M. t heat shock assay; also: in the data most compounds retested in dose-response had high values
Type: functional, organism-based
Design: dose or concentration left out as unconfirmed

Point of comparison: CN(C)C(=O)CN1CCOCC2(C1)CN(c1ncccn1)CCO2.O=C(O)C(F)(F)F (centres undefined), “Percent Effect” value -21.69%. Against it:
- CCS(=O)(=O)N1CCN(CCOC)c2ncccc2C1 — higher, 7.581%
- CC(=O)N1N=C(c2ccccc2)OC1C(=O)N(C)CCc1ccccc1 (centres undefined) — higher, 0.1011%
- CC(=O)N1N=C(c2ccccc2)OC1C(=O)NCCC1=CCCCC1 (centres undefined) — higher, -12.6%
- CC(=O)N1N=C(c2ccccc2)OC1C(=O)NCCN(C(C)C)C(C)C (centres undefined) — higher, 73.05%
- CC(=O)N1N=C(Cc2ccccc2)OC1C(=O)NCC(=O)OC(C)(C)C (centres undefined) — higher, 11.49%
- CC(=O)N1N=C(c2ccccc2)OC1C(=O)NCCOc1ccccc1 (centres undefined) — higher, 46.95%
- CC(=O)N1N=C(c2ccccc2)OC1C(=O)NCCc1ccc(Cl)cc1 (centres undefined) — higher, 7.805%
- CC(=O)N1N=C(c2ccccc2)OC1C(=O)NCC(=O)OC(C)(C)C (centres undefined) — higher, 21.44%
- CC(=O)N1N=C(c2ccncc2)OC1C(=O)N(C)CCc1ccccc1 (centres undefined) — higher, 106%
- CC(=O)N1N=C(c2ccccc2)OC1C(=O)NCCc1ccc(O)cc1 (centres undefined) — higher, 53.53%
- CC(=O)N1N=C(c2ccccc2)OC1C(=O)NCCc1ccc(C)cc1 (centres undefined) — higher, 30.4%
- CCOC(=O)CNC(=O)C1OC(c2ccccc2)=NN1C(C)=O (centres undefined) — higher, 54.14%
- CC(=O)N1N=C(c2ccco2)OC1C(=O)N(C)CCc1ccccc1 (centres undefined) — higher, -2.033%
- Cc1oncc1C(=O)NCc1cc(=O)n2c(n1)CN(CC(C)C)CCC2.O=C(O)C(F)(F)F — higher, -11.26%
- CC(C)N1CCOCC2(CCCN(C(=O)CCc3cccnc3)C2)C1.O=C(O)C(F)(F)F (centres undefined) — lower, -33.91%
- Cc1cccc(CN2CCC3(CCN(c4ncccn4)CC3)C2=O)c1.O=C(O)C(F)(F)F — higher, 21.29%
- O=C(O)C(F)(F)F.O=C(O)C(F)(F)F.O=C(O)C(F)(F)F.O=C1CO[C@@H]2CN(Cc3ccncc3)C[C@H]2N1Cc1ccncc1 — lower, -33.4%
- CN(C)CC1CSCCCN1C(=O)c1ccsc1 (centres undefined) — lower, -29.65%
- CCCN1CCN(Cc2cc(Cl)cc(Cl)c2)[C@H]2CS(=O)(=O)C[C@H]21 — higher, 31.79%
- O=S1(=O)C[C@@H]2[C@H](C1)N(Cc1cc(Cl)cc(Cl)c1)CCN2CC1CC1 — higher, 99.37%
- O=S1(=O)C[C@@H]2[C@H](C1)N(Cc1cc(Cl)cc(Cl)c1)CCN2CCO — higher, -5.541%
- CN(C)c1ncc(-c2cccc(C(N)=O)c2)c(C2CNCCO2)n1.Cl (centres undefined) — higher, -21.53%
- CN1CCc2cc(C(=O)N(C)C)c(NCC3CC3)nc2CC1.O=C(O)C(F)(F)F.O=C(O)C(F)(F)F — lower, -30.07%
- Cn1ccnc1CN1C[C@@H]2[C@@H](C1)OCC(=O)N2CC1CCCC1.O=C(O)C(F)(F)F — lower, -35.26%
- CN(C)[C@@H]1CN(C(=O)Cc2cccc(F)c2)[C@@H]2CCCO[C@H]12.O=C(O)C(F)(F)F — higher, -1.237%
- Cc1nnc([C@@]23CCO[C@@H]2CCN(S(C)(=O)=O)C3)o1 — higher, -10.32%
- Cc1nnc([C@@]23CCO[C@@H]2CCN(S(=O)(=O)c2cccnc2)C3)o1 — higher, 18.46%
- Cc1nnc([C@@]23CCO[C@@H]2CCN(S(=O)(=O)c2ccccc2)C3)o1 — higher, 53.88%
- N#Cc1cccc(CN2C[C@@H]3CN(c4ncccn4)C[C@@H]3C2)c1.O=C(O)C(F)(F)F — higher, 29.7%
- CO[C@H]1C[C@@H]2CN(C(=O)c3cc4cccc(F)c4[nH]3)C[C@@H]2C1 — higher, 17.75%
- CCNC(=O)CCc1c(C)nc2cc(O)nn2c1C — higher, 0.7588%
- COC(=O)CCc1c(C)nc2cc(O)nn2c1C — higher, -4.051%
- COc1ccc(NC(=O)CCc2c(C)nc3cc(O)nn3c2C)cn1 — higher, 61.44%
- CN(C)C(=O)c1cn[nH]c1C1CCCN1Cc1nccn1C.O=CO (centres undefined) — lower, -23.16%
- Cc1ccc(CN2CCC(O)(Cn3nc(-c4cccs4)oc3=O)CC2)o1.O=C(O)CC(O)(CC(=O)O)C(=O)O — higher, 5.66%
- CC1(C)CC(N2Cc3nc(N4CCCC4)ncc3C2=O)CC(C)(C)N1 — higher, 8.213%
- Cc1noc(C2CCN(C(=O)CCc3ccccn3)CC2)n1 — higher, 13.4%
- Cc1noc(C2CCN(C(=O)CCNc3ncccn3)CC2)n1 — higher, 13.08%
- Cc1noc(C2CCN(C(=O)CCc3nccs3)CC2)n1 — higher, 51.73%
- O=C(O)C(F)(F)F.O=C(O)C(F)(F)F.c1cnn(CCCO[C@@H]2CC[C@H]3[C@H]2OCCN3CC2CC2)c1 — lower, -27.44%
- CCn1ncc2c1CN(CCc1cccc(Cl)c1)CC2COC.O=C(O)C(F)(F)F.O=C(O)C(F)(F)F (centres undefined) — higher, -10.95%
- c1csc(C2(NCc3csc(C4CC4)n3)CCCC2)n1 — higher, 66.7%
- CCCc1nc(CNC(=O)Cc2csc(C)n2)cs1 — higher, 8.263%
- CCCc1nc(CNC2(c3nccs3)CCCC2)cs1 — higher, 94.85%
- Cc1csc(C2(NCc3csc(C4CC4)n3)CCCC2)n1 — higher, 41.22%
- O=C(NC1(c2nccs2)CCCC1)c1cc(C2CC2)on1 — higher, 7.107%
- O=C(CCNC1(c2nccs2)CCCC1)N1CCOCC1 — higher, -14.8%
- Cc1cccc(CN2CCc3nnc(Cn4cccc4)n3CC2)n1.O=C(O)C(F)(F)F — higher, -14.44%
- O=C(O)C(F)(F)F.O=C(O)C(F)(F)F.c1cc(-c2ccc3nc(C4CCN(CC5CC5)CC4)nn3c2)ccn1 — lower, -27.27%
- Cc1cccc(CN2CC[C@@H]3[C@@H]2CCN3C(=O)c2cc(C)on2)n1.O=C(O)C(F)(F)F — higher, -16.64%
- CCN(CC)CC1CN(Cc2cccc(C#N)c2)Cc2nccn2C1.O=C(O)C(F)(F)F.O=C(O)C(F)(F)F (centres undefined) — lower, -22.76%
- Cc1ccc(-c2nc(CN3CCn4c(nnc4C4CC4)C3)cs2)o1 — higher, 171.6%
- Cc1nnc2n1CCN(Cc1csc(-c3ccsc3)n1)C2 — higher, -0.9289%
- Cc1ccc(-c2nc(CN3CCn4c(C)nnc4C3)cs2)o1 — higher, -2.255%
- c1sc(C2CCCCC2)nc1CN1CCn2c(nnc2C2CC2)C1 — higher, 7.076%
- c1cnc(-c2nc(CN3CCn4c(nnc4C4CC4)C3)cs2)nc1 — higher, 18.84%
- c1sc(C2CCCC2)nc1CN1CCn2c(nnc2C2CC2)C1 — higher, 55.31%
- CCc1nnc2n1CCN(Cc1csc(-c3ccc(C)o3)n1)C2 — higher, 49.84%
- c1cc(-c2nc(CN3CCn4c(nnc4C4CC4)C3)cs2)cs1 — higher, 159.7%
- c1ccc(-c2nc(CN3CCn4c(nnc4C4CC4)C3)cs2)cc1 — higher, 10.73%
- Cc1ccc(C)c(-n2cc(CN3CCOCC3)c(-c3ccccc3)n2)c1 — higher, 9.683%
- Cc1ccc(S(=O)(=O)c2ncccc2CN2CCOCC2)cc1 — lower, -21.96%
- Cc1ccc(-n2cc(CN3CCOCC3)c(-c3cccc(C)c3)n2)cc1 — higher, 101.4%
- Cn1cc(CN2CCCC(O)C2)c(-c2ccccc2F)n1 (centres undefined) — higher, 14.46%
- Cc1ccc(C)c(-n2cc(CN3CC[C@@H](O)C3)c(-c3ccccc3)n2)c1 — higher, 85.17%
- Cc1cccc(-c2noc(CN3CCOCC3C)n2)c1 (centres undefined) — higher, -19.27%
- CCC(=O)Nc1cccc(OCC(=O)N[C@@H]2C[C@H]3CC[C@@H]2C3)c1 — higher, -8.125%
- O=C(O)C(F)(F)F.O=C(O)C(F)(F)F.c1cc(CO[C@@H]2CN(Cc3ccoc3)[C@@H]3CCCO[C@@H]32)ccn1 — higher, 21.84%
- CN1CCOCC2(CCCN(C(=O)c3ccccc3F)C2)C1.O=C(O)C(F)(F)F (centres undefined) — lower, -25.25%
- CN(C)C(=O)N1CCC2(CC1)CN(Cc1ccccn1)C(=O)CO2.O=C(O)C(F)(F)F — higher, -0.5573%
- Cn1cc(CN2CCCC23CCN(C(=O)c2ccncc2)CC3)cn1.O=C(O)C(F)(F)F — lower, -22.55%
- Cc1ncccc1NC(=O)[C@H]1C[C@@H]2CCN(Cc3nccs3)C[C@@H]2O1.O=C(O)C(F)(F)F.O=C(O)C(F)(F)F — higher, -3.608%
- O=C(CC1CN(Cc2ccccc2)CCO1)NC1CCCC1 (centres undefined) — higher, -14.55%
- O=C(CC1CN(Cc2ccccc2)CCO1)NCCN1CCOCC1 (centres undefined) — lower, -41.8%
- Cl.O=C(O)CC1CN(Cc2ccccc2)CCO1 (centres undefined) — higher, 70.76%
- Cc1ccc(CN2CCn3cc(CN4CCN(C)CC4)nc3C2)cc1.O=C(O)C(F)(F)F.O=C(O)C(F)(F)F.O=C(O)C(F)(F)F — higher, -4.711%
- CNC(=O)NCC1CCC2(CCN(C(=O)c3cccnc3)CC2)CO1.O=C(O)C(F)(F)F (centres undefined) — higher, 9.868%
- O=C(O)CC(O)(CC(=O)O)C(=O)O.c1cncc(-c2nccc(CN3CCC(N4CCCCC4)CC3)n2)c1 — higher, -13.06%
- O=C(O)C(F)(F)F.O=C(O)C(F)(F)F.c1cncc(COCc2nnn3c2CN(Cc2ccsc2)CC3)c1 — lower, -26.71%
- CC(C)C(=O)N1CCN(C(=O)c2cc(C(C)C)on2)[C@H]2CS(=O)(=O)C[C@H]21 — higher, -10.22%
- CC(C)C(=O)N1CCN(C(=O)c2cscn2)[C@H]2CS(=O)(=O)C[C@H]21 — higher, 73.31%
- Cc1cnc(C(=O)N2CCN(C(=O)C(C)C)[C@@H]3CS(=O)(=O)C[C@@H]32)cn1 — higher, 4.224%
- Cc1ccc(OCC(=O)N2CCCC(n3nc(C)nc3C)C2)cc1 (centres undefined) — higher, -13.19%
- Cc1n[nH]cc1CNC(C(=O)N1CCCCC1)c1ccccc1 (centres undefined) — higher, -8.652%
- O=C(O)C(F)(F)F.c1csc(CN2CCc3nnc(COc4cncnc4)n3CC2)c1 — lower, -24.48%
- Cc1ccc(C2(O)CCN(Cc3nc(C)n4ccccc34)CC2)nc1 — higher, 43.96%
- Cc1nc(CN2CCC3(CCCO3)CC2)c2ccccn12 — higher, 77.67%
- Cc1nc(CN2C[C@@H](CN3CCOCC3)[C@@H](CO)C2)c2ccccn12 — higher, 1.211%
